The campaign covered roughly 5,500 compounds. About 2,000 (36%) were called active. Roughly 18% stayed inconclusive and do not appear here. Cut-off read from the data, not from the text of the source: active = normalized growth mostly below about 0.91 (no sharp cut-off); inconclusive = no clear call, values can overlap the other calls; inactive = mostly above about 0.92. This is one part of the list.
Experiment: chemical genetic growth profiling, strain panel (AID 1159580);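 note: tested at 20 µM; growth read once vehicle control cultures reached saturation at 30 °C; 1 = growth at the plate median or of vehicle wells; lower values mean less growth of the strain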
Conditions: growth OD

Measured: normalized growth

C[C@]12C=CC(=O)C=C1CCC1C2C(=O)C[C@@]2(C)C1CC[C@]2(O)C(=O)CO (stereo partly specified)
inactive: S. cerevisiae deletion strains, locus YJR075W, strain HOC1, hits give low values 0.985 | S. cerevisiae deletion strains, locus YKL009W, strain mrt4, hits give low values 0.979 | S. cerevisiae deletion strains, locus YKL068W, hits give low values 0.989 | S. cerevisiae deletion strains, locus YKL085W, strain MDH1 (second series), hits give low values 0.998 | S. cerevisiae deletion strains, locus YKL085W, strain MDH1, hits give low values 0.998 | S. cerevisiae deletion strains, locus YKL160W, strain elf1, hits give low values 0.97 | S. cerevisiae deletion strains, locus YKL190W, strain CNB1, hits give low values 0.989 | S. cerevisiae deletion strains, locus YKR001C, strain vps1, hits give low values 0.995 | S. cerevisiae deletion strains, locus YKR026C, strain gcn3, hits give low values 0.997 | S. cerevisiae deletion strains, locus YKR091W, strain srl3, hits give low values 0.997 | S. cerevisiae deletion strains, locus YLL001W, strain dnm1, hits give low values 0.955 | S. cerevisiae deletion strains, locus YLL026W, hits give low values 0.986 | S. cerevisiae deletion strains, locus YLL041C, strain sdh2, hits give low values 0.994 | S. cerevisiae deletion strains, locus YLR027C, strain aat2, hits give low values 0.978 | S. cerevisiae deletion strains, locus YLR039C, strain RIC1, hits give low values 0.993 | S. cerevisiae deletion strains, locus YLR058C, strain SHM2, hits give low values 0.978 | S. cerevisiae deletion strains, locus YLR102C, strain apc9, hits give low values 0.99 | S. cerevisiae deletion strains, locus YLR113W, strain HOG1, hits give low values 1.03 | S. cerevisiae deletion strains, locus YLR221C, strain rsa3, hits give low values 1.01 | S. cerevisiae deletion strains, locus YLR258W, strain gsy2, hits give low values 1.02 | S. cerevisiae deletion strains, locus YLR262C, strain YPT6 (second series), hits give low values 0.986 | S. cerevisiae deletion strains, locus YLR262C, strain YPT6, hits give low values 0.968 | S. cerevisiae deletion strains, locus YLR268W, strain sec22, hits give low values 1.05 | S. cerevisiae deletion strains, locus YLR320W, strain mms22, hits give low values 0.985 | S. cerevisiae deletion strains, locus YLR330W, strain CHS5, hits give low values 0.998 | S. cerevisiae deletion strains, locus YLR342W, strain FKS1 (second series), hits give low values 1.01 | S. cerevisiae deletion strains, locus YLR342W, strain FKS1, hits give low values 0.978 | S. cerevisiae deletion strains, locus YLR357W, strain rsc2, hits give low values 0.992 | S. cerevisiae deletion strains, locus YLR370C, strain arc18, hits give low values 0.994 | S. cerevisiae deletion strains, locus YLR371W, strain rom2, hits give low values 0.974 | S. cerevisiae deletion strains, locus YLR384C, strain iki3, hits give low values 0.985 | S. cerevisiae deletion strains, locus YLR418C, strain cdc73, hits give low values 0.985 | S. cerevisiae deletion strains, locus YML016C, strain PPZ1, hits give low values 0.991 | S. cerevisiae deletion strains, locus YML032C, strain rad52, hits give low values 1.01 | S. cerevisiae deletion strains, locus YML120C, strain ndi1, hits give low values 0.986 | S. cerevisiae deletion strains, locus YML124C, strain tub3, hits give low values 0.983 | S. cerevisiae deletion strains, locus YMR058W, strain fet3, hits give low values 0.996 | S. cerevisiae deletion strains, locus YMR078C, strain ctf18, hits give low values 0.979 | S. cerevisiae deletion strains, locus YMR125W, strain sto1, hits give low values 0.987 | S. cerevisiae deletion strains, locus YMR129W, hits give low values 1 | S. cerevisiae deletion strains, locus YMR205C, strain PFK2, hits give low values 0.988 | S. cerevisiae deletion strains, locus YMR223W, strain ubp8, hits give low values 0.963 | S. cerevisiae deletion strains, locus YMR231W, strain pep5, hits give low values 1.02 | S. cerevisiae deletion strains, locus YMR263W, strain SAP30, hits give low values 0.992 | S. cerevisiae deletion strains, locus YMR307W, strain GAS1, hits give low values 0.991 | S. cerevisiae deletion strains, locus YNL067W, strain RPL9B, hits give low values 0.992 | S. cerevisiae deletion strains, locus YNL071W, strain lat1, hits give low values 1.01 | S. cerevisiae deletion strains, locus YNL153C, strain GIM3, hits give low values 0.99 | S. cerevisiae deletion strains, locus YNL183C, strain NPR1, hits give low values 0.986 | S. cerevisiae deletion strains, locus YNL209W, strain ssb2, hits give low values 1.01 | S. cerevisiae deletion strains, locus YNL233W, strain BNI4, hits give low values 0.997 | S. cerevisiae deletion strains, locus YNL248C, strain rpa49, hits give low values 1 | S. cerevisiae deletion strains, locus YNL250W, strain rad50, hits give low values 0.981 | S. cerevisiae deletion strains, locus YNL271C, strain bni1, hits give low values 0.999 | S. cerevisiae deletion strains, locus YNL298W, strain CLA4, hits give low values 0.982 | S. cerevisiae deletion strains, locus YNL307C, strain MCK1, hits give low values 0.998 | S. cerevisiae deletion strains, locus YNL322C, strain KRE1 (second series), hits give low values 0.998 | S. cerevisiae deletion strains, locus YNL322C, strain KRE1, hits give low values 0.994 | S. cerevisiae deletion strains, locus YNR049C, strain mso1, hits give low values 0.999 | S. cerevisiae deletion strains, locus YNR052C, strain pop2, hits give low values 0.995 | S. cerevisiae deletion strains, locus YOL006C, strain TOP1, hits give low values 0.938 | S. cerevisiae deletion strains, locus YOL012C, strain htz1 0.891 | S. cerevisiae deletion strains, locus YOL147C, strain pex11, hits give low values 0.999 | S. cerevisiae deletion strains, locus YOR001W, strain rrp6, hits give low values 0.976 | S. cerevisiae deletion strains, locus YOR061W, strain CKA2, hits give low values 0.963 | S. cerevisiae deletion strains, locus YOR069W, strain VPS5, hits give low values 0.997 | S. cerevisiae deletion strains, locus YOR070C, strain gyp1, hits give low values 1.01 | S. cerevisiae deletion strains, locus YOR080W, strain dia2, hits give low values 0.992 | S. cerevisiae deletion strains, locus YOR083W, strain WHI5, hits give low values 0.964 | S. cerevisiae deletion strains, locus YOR106W, strain vam3, hits give low values 0.993 | S. cerevisiae deletion strains, locus YOR136W, strain idh2, hits give low values 0.982 | S. cerevisiae deletion strains, locus YOR144C, strain elg1, hits give low values 0.985 | S. cerevisiae deletion strains, locus YOR184W, strain ser1, hits give low values 0.973 | S. cerevisiae deletion strains, locus YOR231W, strain MKK1, hits give low values 1.01 | S. cerevisiae deletion strains, locus YOR265W, strain rbl2, hits give low values 0.993 | S. cerevisiae deletion strains, locus YOR270C, strain vph1, hits give low values 1.02 | S. cerevisiae deletion strains, locus YOR290C, strain snf2, hits give low values 1.03 | S. cerevisiae deletion strains, locus YOR316C, strain cot1, hits give low values 0.985 | S. cerevisiae deletion strains, locus YPL051W, strain arl3, hits give low values 0.989 | S. cerevisiae deletion strains, locus YPL055C, strain LGE1, hits give low values 0.94 | S. cerevisiae deletion strains, locus YPL078C, strain atp4, hits give low values 0.955 | S. cerevisiae deletion strains, locus YPL106C, strain sse1, hits give low values 1.01 | S. cerevisiae deletion strains, locus YPL240C, strain hsp82, hits give low values 0.987 | S. cerevisiae deletion strains, locus YPL241C, strain CIN2, hits give low values 0.997 | S. cerevisiae deletion strains, locus YPL256C, strain CLN2, hits give low values 1.05 | S. cerevisiae deletion strains, locus YPR119W, strain clb2, hits give low values 0.982 | S. cerevisiae deletion strains, locus YPR141C, strain kar3, hits give low values 0.98 | S. cerevisiae deletion strains, locus YPR163C, strain tif3, hits give low values 0.986 | S. cerevisiae deletion strains, locus YPR167C, strain met16, hits give low values 0.996 | S. cerevisiae deletion strains, strain wtn01, hits give low values 0.992 | S. cerevisiae strains, strain wild type, hits give low values 0.986

Reference: PubChem BioAssay AID1159580 (chemical genetic matrix, 2015)
